# Results filed as inconclusive are left out. A call without a number means that no potency is given here. A number with no mark means an inactive call. Activity calls are given as the source filed them. Calls follow the shape of the dose curve; as a rule, active = well fitted cell-killing curve with a large enough effect in the repeat runs; inconclusive = weak or mixed curves, or effect the other way; inactive = flat fitted curve, though single readings scatter.
# Key:
# [1] = cAMP Responsive Elements (CRE) small molecule antagonists, cell-based qHTS assay: qHTS cell viability counter screen (AID 2060913); also: nearly all actives have a fitted effect of over 40% in size
# Summary of the method: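 Cytotoxicity read in the same wells as the CRE-bla HEK293T antagonist assay: after 3 h compound with 0.25 uM NKH477 final and 2 h beta-lactamase substrate, CellTiter-Glo luminescence measured.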
# [2] = cAMP Responsive Elements (CRE) small molecule agonists, cell-based qHTS assay: qHTS cell viability counter screen (AID 2060914);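 also: viability read after 3 h of compound exposure; nearly all actives have a fitted effect of over 50% in size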
# Summary of the method: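 CRE-bla HEK 293T cells, plated 18 h at 37 °C, were exposed to compounds for 3 h at 37 °C/5% CO2. Viability was then measured in the same wells by CellTiter-Glo luminescence after 30 min at room temperature.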
Structure (SMILES),Potency [1],Potency [2],"viability change, negative = cytotoxic [1]","activity change, negative = cytotoxicity [2]"
CC1=CC(=O)c2ccccc2C1=O,inactive,inactive,,
C[n+]1c2cc(N)ccc2cc2ccc(N)cc21 (tested in a mixture with another compound),inactive,inactive,,
CN(C)CCN(Cc1ccccc1)c1ccccn1,inactive,inactive,,
Cc1coc2ccccc2c1=O,inactive,inactive,,
Cc1occc1C(=O)Nc1ccc(C(=O)N2CCC(F)(F)/C(=C\C(=O)N3CCC(N4CCCCC4)CC3)c3ccccc32)cc1,inactive,inactive,,
COc1ccc(C(=O)c2ccc(OC)cc2O)c(O)c1,inactive,inactive,,
CCCCCCCCC(=O)OCC(C)OC(=O)CCCCCCCC (configuration not stated),inactive,inactive,,
NCCNC(=O)c1ccc(Cl)cn1,inactive,inactive,,
CCOC(=O)OCC/C(SC(=O)OCC)=C(\C)N(C=O)Cc1cnc(C)nc1N,inactive,inactive,,
COCCOC,inactive,inactive,,
O=C(CCN1CCN2CCCC2C1)N1c2ccccc2Sc2ccc(Cl)cc21 (configuration not stated),,,0.501% [at 18.9 µM],5.15% [at 18.9 µM]
CCCC(CCC)(C(=O)OCC)C(=O)OCC,inactive,inactive,,
O=C(NCC1CN(c2ccc(N3CCOCC3=O)cc2)C(=O)O1)c1ccc(Cl)s1 (configuration not stated),inactive,inactive,,
CC(C)C(=O)Nc1cccc(C(F)(F)F)c1,inactive,inactive,,
Nc1ccc(S(=O)(=O)Nc2ccnn2-c2ccccc2)cc1,,,5.89% [at 18.9 µM],8.29% [at 18.9 µM]
CC(C)(c1cc(Br)c(OCC(Br)CBr)c(Br)c1)c1cc(Br)c(OCC(Br)CBr)c(Br)c1 (configuration not stated),inactive,inactive,,
